Targets with a hit are over-represented here; the source holds about 7,900 in all. About 0.6% of all pairs of compound and target were hits.
compound: CC1=CC=C(C=C1)SC2=C3C=C(SC3=CN=C2)C(=O)N; assay: log2 fold change, soluble protein after heating vs DMSO (PISA); higher = thermal stabilisation; K562 cells, 10 uM, 30 min; active = over 0.2 and 3.5 SD of the protein, either way, in both replicates (recomputed)
Method in brief: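 Quantification of soluble protein used TMTpro 16plex LC-MS/MS, with channel sums equalised. Samples were the supernatant after 21,000xg for 90 min of pooled aliquots from K562 cells (2×10^6 cells/mL) treated with 10 μM compound for 30 min, heated for 3 min over 48°C-58°C, and extracted in PBS with 0.5% NP-40 at 4°C. Values, from duplicates, describe thermal stability against control samples on a log2 fold-change scale.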

Sequence of UniProt Q9NZC3 (Q9NZC3 whole entry, looked up): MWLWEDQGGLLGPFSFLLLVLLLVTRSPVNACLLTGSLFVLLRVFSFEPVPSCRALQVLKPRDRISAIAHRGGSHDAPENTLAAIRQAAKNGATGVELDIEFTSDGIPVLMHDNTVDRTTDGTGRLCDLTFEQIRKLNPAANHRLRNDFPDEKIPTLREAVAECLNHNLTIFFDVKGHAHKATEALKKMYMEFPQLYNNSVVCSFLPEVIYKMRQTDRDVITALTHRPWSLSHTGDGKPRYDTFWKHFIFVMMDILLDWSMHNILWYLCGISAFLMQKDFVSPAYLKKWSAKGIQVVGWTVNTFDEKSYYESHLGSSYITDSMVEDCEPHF
Sequence of UniProt P55795 (P55795 whole entry, looked up): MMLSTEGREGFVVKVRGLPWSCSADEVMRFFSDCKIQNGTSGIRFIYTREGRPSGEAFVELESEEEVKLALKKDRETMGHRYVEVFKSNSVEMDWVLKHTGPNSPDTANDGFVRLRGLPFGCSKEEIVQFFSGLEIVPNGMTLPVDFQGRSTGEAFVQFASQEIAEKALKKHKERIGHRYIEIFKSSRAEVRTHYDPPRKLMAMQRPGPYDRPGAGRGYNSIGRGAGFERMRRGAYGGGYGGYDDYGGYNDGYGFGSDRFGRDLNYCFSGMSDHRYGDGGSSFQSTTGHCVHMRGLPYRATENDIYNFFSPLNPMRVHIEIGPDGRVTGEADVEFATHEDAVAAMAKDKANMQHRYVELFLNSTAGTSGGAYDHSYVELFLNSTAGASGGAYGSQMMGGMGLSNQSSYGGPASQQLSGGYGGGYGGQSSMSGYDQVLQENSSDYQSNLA
Sequence of UniProt Q8NCW6 (Q8NCW6 whole entry, looked up): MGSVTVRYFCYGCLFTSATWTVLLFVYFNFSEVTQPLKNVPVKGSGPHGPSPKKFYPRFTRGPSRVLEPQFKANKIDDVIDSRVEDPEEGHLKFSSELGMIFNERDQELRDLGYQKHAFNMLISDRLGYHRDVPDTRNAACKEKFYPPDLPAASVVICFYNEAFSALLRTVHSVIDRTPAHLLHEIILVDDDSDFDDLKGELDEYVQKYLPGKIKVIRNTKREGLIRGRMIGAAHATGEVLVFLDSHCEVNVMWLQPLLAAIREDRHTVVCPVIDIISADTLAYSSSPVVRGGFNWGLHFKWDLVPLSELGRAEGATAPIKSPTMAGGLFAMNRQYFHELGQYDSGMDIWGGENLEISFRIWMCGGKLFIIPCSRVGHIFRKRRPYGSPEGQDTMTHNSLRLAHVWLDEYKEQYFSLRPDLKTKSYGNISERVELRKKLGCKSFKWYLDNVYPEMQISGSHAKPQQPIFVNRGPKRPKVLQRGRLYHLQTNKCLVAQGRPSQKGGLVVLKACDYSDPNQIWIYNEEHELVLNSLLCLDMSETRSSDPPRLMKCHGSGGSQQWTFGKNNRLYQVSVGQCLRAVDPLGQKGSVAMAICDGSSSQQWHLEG
Sequence of UniProt O43427 (O43427 whole entry, looked up): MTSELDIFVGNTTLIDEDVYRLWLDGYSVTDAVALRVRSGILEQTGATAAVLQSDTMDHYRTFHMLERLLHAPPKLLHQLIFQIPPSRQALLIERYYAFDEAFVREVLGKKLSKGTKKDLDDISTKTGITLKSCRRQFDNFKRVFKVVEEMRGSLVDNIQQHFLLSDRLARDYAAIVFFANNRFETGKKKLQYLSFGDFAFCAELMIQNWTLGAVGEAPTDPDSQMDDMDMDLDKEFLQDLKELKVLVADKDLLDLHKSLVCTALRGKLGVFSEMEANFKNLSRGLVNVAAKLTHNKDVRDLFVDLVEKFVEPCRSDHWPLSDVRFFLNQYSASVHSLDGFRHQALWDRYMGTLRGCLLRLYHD
Sequence of UniProt P14324 (P14324 whole entry, looked up): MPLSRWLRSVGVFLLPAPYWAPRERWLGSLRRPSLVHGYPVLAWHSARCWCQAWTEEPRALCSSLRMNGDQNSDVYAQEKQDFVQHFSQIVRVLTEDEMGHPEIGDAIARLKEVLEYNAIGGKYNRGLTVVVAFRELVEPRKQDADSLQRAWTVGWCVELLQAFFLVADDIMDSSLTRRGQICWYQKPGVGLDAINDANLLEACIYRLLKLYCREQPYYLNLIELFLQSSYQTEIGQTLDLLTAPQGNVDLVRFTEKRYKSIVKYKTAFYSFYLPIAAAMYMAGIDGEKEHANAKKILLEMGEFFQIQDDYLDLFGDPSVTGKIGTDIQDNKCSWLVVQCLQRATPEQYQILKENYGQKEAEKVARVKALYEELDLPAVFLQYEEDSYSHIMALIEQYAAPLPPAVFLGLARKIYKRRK
Sequence of UniProt Q9NVI1 (Q9NVI1 whole entry, looked up): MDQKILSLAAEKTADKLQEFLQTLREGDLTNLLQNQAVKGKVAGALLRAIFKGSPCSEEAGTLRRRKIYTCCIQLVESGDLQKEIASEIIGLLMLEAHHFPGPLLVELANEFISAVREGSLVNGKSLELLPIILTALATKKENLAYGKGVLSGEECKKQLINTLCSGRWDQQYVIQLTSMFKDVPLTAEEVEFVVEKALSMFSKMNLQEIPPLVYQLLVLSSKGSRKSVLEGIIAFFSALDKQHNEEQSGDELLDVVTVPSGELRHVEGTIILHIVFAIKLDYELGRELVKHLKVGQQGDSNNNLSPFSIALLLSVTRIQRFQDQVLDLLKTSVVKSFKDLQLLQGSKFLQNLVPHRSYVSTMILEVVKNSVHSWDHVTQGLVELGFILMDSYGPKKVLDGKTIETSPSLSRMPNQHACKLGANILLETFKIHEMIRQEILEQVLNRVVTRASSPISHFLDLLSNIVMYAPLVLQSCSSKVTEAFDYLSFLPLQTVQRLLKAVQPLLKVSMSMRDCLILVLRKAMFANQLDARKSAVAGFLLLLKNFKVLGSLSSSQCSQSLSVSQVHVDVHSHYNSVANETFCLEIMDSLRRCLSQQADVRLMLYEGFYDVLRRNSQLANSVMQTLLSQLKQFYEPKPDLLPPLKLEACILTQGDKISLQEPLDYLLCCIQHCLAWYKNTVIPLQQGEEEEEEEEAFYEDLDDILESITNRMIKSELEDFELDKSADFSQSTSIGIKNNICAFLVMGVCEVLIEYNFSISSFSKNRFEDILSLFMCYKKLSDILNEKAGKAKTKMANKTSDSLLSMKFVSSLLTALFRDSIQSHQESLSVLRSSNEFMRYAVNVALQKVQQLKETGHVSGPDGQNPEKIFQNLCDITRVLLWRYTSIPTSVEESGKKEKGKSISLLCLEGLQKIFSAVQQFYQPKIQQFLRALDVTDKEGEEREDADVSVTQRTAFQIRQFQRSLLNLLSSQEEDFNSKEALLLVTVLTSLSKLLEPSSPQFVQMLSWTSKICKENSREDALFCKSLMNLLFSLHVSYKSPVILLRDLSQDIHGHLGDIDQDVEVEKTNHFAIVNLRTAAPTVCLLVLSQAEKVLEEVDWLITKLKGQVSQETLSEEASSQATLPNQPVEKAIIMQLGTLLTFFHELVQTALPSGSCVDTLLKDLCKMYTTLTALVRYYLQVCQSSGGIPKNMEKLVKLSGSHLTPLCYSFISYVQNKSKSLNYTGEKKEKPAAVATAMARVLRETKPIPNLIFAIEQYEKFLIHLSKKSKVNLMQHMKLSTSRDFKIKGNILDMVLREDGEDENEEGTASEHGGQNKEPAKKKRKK
Sequence of UniProt Q13547 (Q13547 whole entry, looked up): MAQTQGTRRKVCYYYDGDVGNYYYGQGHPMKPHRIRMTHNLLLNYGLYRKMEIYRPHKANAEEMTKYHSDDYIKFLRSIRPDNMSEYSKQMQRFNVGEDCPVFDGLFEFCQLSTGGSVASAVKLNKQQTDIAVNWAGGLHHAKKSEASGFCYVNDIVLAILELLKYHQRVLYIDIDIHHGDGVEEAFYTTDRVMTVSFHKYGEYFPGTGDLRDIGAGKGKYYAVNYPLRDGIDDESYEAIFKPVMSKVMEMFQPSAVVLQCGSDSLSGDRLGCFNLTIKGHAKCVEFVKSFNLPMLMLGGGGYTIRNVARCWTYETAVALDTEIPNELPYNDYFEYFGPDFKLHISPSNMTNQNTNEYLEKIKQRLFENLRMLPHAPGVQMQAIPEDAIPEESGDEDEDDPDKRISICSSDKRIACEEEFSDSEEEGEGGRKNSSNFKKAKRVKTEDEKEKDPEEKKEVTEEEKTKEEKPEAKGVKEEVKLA
Sequence of UniProt P37268 (P37268 whole entry, looked up): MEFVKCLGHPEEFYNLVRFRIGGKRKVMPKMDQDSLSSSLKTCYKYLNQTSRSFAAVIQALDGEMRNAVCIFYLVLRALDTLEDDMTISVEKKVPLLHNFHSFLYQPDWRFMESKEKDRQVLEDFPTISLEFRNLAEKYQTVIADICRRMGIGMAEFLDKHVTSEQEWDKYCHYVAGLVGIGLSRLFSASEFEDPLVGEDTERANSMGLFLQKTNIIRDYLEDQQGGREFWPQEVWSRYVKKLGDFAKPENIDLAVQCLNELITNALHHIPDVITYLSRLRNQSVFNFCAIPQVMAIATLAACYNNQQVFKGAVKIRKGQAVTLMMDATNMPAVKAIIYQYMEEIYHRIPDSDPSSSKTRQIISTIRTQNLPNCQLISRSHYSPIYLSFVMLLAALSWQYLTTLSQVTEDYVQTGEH
Sequence of UniProt Q01628 (Q01628 whole entry, looked up): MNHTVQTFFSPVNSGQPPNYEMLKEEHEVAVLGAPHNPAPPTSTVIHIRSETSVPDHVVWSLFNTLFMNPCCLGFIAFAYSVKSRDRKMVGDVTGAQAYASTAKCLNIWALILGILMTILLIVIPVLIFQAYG
Sequence of UniProt Q9H4G4 (Q9H4G4 whole entry, looked up): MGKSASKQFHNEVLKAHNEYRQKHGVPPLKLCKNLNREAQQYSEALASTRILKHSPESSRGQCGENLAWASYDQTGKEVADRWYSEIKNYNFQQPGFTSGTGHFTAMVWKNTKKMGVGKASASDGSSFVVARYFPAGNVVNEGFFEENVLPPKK
Sequence of UniProt P09211 (P09211 whole entry, looked up): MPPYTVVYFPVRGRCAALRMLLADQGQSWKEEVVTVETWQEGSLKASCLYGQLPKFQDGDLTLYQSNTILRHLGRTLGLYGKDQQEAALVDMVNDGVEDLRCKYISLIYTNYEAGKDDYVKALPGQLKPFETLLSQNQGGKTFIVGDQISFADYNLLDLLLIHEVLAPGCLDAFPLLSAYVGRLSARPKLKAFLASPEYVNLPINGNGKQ

Row | Target | log2 fold change
1 | FAT1 (UniProt Q14517) | -0.029 (inactive)
2 | GAB2 (UniProt Q9UQC2) | 0.022 (inactive)
3 | GLCCI1 (UniProt Q86VQ1) | -0.029 (inactive)
4 | FANCI (UniProt Q9NVI1) | 0.01 (inactive)
5 | GALNT11 (UniProt Q8NCW6) | -0.024 (inactive)
6 | FDPS (UniProt P14324) | 0.109 (inactive)
7 | HDAC1 (UniProt Q13547) | 0.051 (inactive)
8 | HDAC2 (UniProt Q92769) | 0.015 (inactive)
9 | HDAC7 isoform 5 (UniProt Q8WUI4) | -0.043 (inactive)
10 | GEMIN2 (UniProt O14893) | 0 (inactive)
11 | HPCAL1 (UniProt P37235) | 0.048 (inactive)
12 | FCHO1 (UniProt O14526) | 0.004 (inactive)
13 | HIP1R (UniProt O75146) | 0.003 (inactive)
14 | HADHB (UniProt P55084) | -0.002 (inactive)
15 | GHDC (UniProt Q8N2G8) | -0.03 (inactive)
16 | FEN1 (UniProt P39748) | 0.045 (inactive)
17 | GOPC (UniProt Q9HD26) | -0.051 (inactive)
18 | FDFT1 (UniProt P37268) | 0.063 (inactive)

Row | Target | log2 fold change
19 | GDE1 (UniProt Q9NZC3) | 0.012 (inactive)
20 | ICMT (UniProt O60725) | -0.079 (inactive)
21 | GAK (UniProt O14976) | -0.337 (inactive)
22 | GSTP1 (UniProt P09211) | 0.008 (inactive)
23 | FOXO3 (UniProt O43524) | 0.037 (inactive)
24 | FDXR isoform 7 (UniProt P22570) | -0.039 (inactive)
25 | HNRNPH2 (UniProt P55795) | 0.079 (inactive)
26 | GLIPR2 (UniProt Q9H4G4) | -0.054 (inactive)
27 | FIBP (UniProt O43427) | 0.001 (inactive)
28 | HNRNPC isoform 2 (UniProt P07910) | -0.349 (inactive)
29 | FBXO7 (UniProt Q9Y3I1) | 0.004 (inactive)
30 | GPS2 (UniProt Q13227) | -0.17 (inactive)
31 | GGA2 (UniProt Q9UJY4) | -0.047 (inactive)
32 | GMEB1 (UniProt Q9Y692) | 0.04 (inactive)
33 | FANCD2 isoform 1 (UniProt Q9BXW9) | 0.027 (inactive)
34 | GPX4 (UniProt P36969) | 0.095 (inactive)
35 | IFITM3 (UniProt Q01628) | 0.148 (inactive)

Reference: the supplement of paper PMC10849652
